Laboratory results from PubChem BioAssay AID1259240 (Keith Lab, Institute of Cancer Science, University of …, 2017).
Activity calls are given as the source filed them. Rule as the data show it: active = fold change mostly below about -2 (no sharp cut-off); inactive = mostly above about -1.8.

Assay: TERT promoter activity modulators, primary screen, cell-based, luciferase reporter, human (AID 1259240)
Settings: A2780 TERT promoter luciferase reporter, 16 h; at 20 µM, fold versus average of vehicle-only wells unless noted

With `Clc1ccc(Cl)c2c1NC(c1cccnc1)C1CC=CC21` (centres undefined) as the molecule, how does the outcome read?
Its outcome is “inactive”.

Which fold change does the source give for `CC12CC(c3ccccc3O1)C(C(=O)OCc1ccccc1)C(=O)N2` (centres undefined) here?
The fold change was -2.11 [at 20 µM] (active).

Which fold change does the source give for `Cc1nnc2ccc(N3CCN(C)CC3)nn12` here?
Its fold change is -1.19 [at 20 µM] (inactive).

With `N#Cc1cnn2c(C(F)(F)F)cc(-c3cccs3)nc12` as the molecule, how does the fold change read?
The fold change was 1.09 (inactive).

Which fold change does the source give for `CC1N=C(c2ccccc2F)c2cc(Cl)ccc2N(Cc2cc(=O)n3ccccc3n2)C1=O` (centres undefined) here?
Its fold change is -1.26 (inactive).

With `Cc1oc(-c2ccccc2F)nc1CN1C(=O)CN=C(c2ccccc2)c2ccccc21` as the molecule, how does the fold change read?
Its fold change is -1.14 (inactive).

Which fold change does the source give for `CCN1CCN(c2ccc3nncn3n2)CC1` here?
The fold change was -1.39 (inactive).

With `CCOC(=O)C1CC2CCCN2C12C(=O)N(Cc1ccccc1)c1ccccc12` (centres undefined) as the molecule, how does the fold change read?
Its fold change is -1.82 [at 20 µM] (inactive).

With `Cc1cc(Cl)cc2c1NC(c1cccnc1)C1CC=CC21` (centres undefined) as the molecule, how does the fold change read?
The fold change was -2.25 (active).
